High-throughput results: PubChem, National Center for Advancing Translational Sciences (NCATS)
Rows were chosen to be rich in hits. Some 10% of all compounds tested hit in one or more screens of this group.
BAZ2B block – qHTS Assay for Inhibitors of BAZ2B | Potency, µM (doses to about 114 µM), for inactives: top-dose activity change, negative = inhibition, actives largely listed as inhibitors | AID 504333, 2011 | Bromodomain adjacent to zinc finger domain protein 2B (Homo sapiens), Q9UIF8 | AlphaScreen BAZ2B-H3K14Ac peptide displacement | 360,000 tested, 4.4% active; note: % is set by controls: 0 for no effect and ±100 for the full control effect; nearly all actives have a fitted effect of over 60% in size
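Compounds, titrated to a top concentration of 110 uM, were incubated 30 min at room temperature with preformed BAZ2B/acetyl-K14 H3 peptide complex (50 nM each). Proximity signal was measured by AlphaScreen after 20 min with beads.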
GLS inhibitor – qHTS for Inhibitors of Glutaminase (GLS); Glutaminase kidney isoform, mitochondrial (Homo sapiens), O94925; Potency, µM (highest dose often 45.5 µM), inactives show at the highest dose activity change, negative = inhibition, most hits filed as inhibitors; 410,000 tested, 0.21% active; GLS enzymatic activity, qHTS titration; note: % is set by controls: 0 for no effect and ±100 for the full control effect
Target sequence (O94925 whole entry, looked up, canonical isoform): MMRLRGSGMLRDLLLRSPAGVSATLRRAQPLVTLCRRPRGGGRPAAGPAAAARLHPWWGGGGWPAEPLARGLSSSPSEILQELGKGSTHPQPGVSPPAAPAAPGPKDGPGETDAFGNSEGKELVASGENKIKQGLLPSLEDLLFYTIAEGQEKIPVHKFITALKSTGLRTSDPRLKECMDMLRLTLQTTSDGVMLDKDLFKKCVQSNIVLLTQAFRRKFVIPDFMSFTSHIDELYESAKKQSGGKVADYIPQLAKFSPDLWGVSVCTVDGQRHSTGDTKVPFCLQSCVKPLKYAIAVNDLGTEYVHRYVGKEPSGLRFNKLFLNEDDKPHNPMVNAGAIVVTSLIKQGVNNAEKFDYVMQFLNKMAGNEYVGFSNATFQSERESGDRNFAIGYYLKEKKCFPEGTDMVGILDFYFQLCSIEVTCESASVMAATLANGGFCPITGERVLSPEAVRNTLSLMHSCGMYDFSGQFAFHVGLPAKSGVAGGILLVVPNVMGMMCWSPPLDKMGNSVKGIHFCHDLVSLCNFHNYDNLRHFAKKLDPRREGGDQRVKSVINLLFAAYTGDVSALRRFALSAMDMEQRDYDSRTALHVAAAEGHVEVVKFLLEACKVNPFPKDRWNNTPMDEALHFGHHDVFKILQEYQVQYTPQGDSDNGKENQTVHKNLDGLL
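Glutamate formation by hKGA was monitored fluorometrically using coupled glutamate oxidase, HRP and Amplex Red. Substrate was added as 1 mM L-glutamine solution; incubation was 30 min at RT after an initial read.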
JMJD2A Tudor inh – qHTS Assay for Inhibitors of JMJD2A-Tudor Domain; Lysine-specific demethylase 4A (Homo sapiens), O75164; AlphaScreen JMJD2A-Tudor / H3K4me3 peptide binding; Potency, µM (titrated, usually from 114 µM), without a hit: top-dose activity change, negative = inhibition, usual class: inhibitors; 390,000 tested, 4.4% active; AID 504339, 2011; note: % is set by controls: 0 for no effect and ±100 for the full control effect; nearly all actives have a fitted effect of over 50% in size
G9a inh – qHTS Assay for Inhibitors of Histone Lysine Methyltransferase G9a. G9a H3K9 monomethylation, AlphaScreen, 2 h. Potency, µM (highest dose often 102 µM), inactives show at the top dose activity, negative = inhibition, usual class: inhibitors. 350,000 tested, 8.8% active. AID 504332, 2011; note: % is set by controls: 0 for no effect and ±100 for the full control effect; nearly all actives have a fitted effect of over 75% in size
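Signal arises when biotinylated H3K9 peptide, once monomethylated, bridges streptavidin donor and antibody-captured acceptor beads. Enzyme at 20 nM was preincubated 15 min with test compounds; peptide 500 nM and SAM 20 uM then reacted for 2 h.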
HP1b chromo inh – HTS for Inhibitors of HP1-beta Chromodomain Interactions with Methylated Histone Tails | Chromobox protein homolog 1 (Homo sapiens), P83916 | AlphaScreen HP1-beta / biotin-H3K9me3 peptide binding | Potency, µM (titrated, usually from 114 µM), for the others: at the top dose activity change, negative = inhibition, hits mostly inhibitors | 390,000 tested, 0.56% active; note: nearly all actives have a fitted effect of over 70% in size
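HP1-beta protein (50 nM final) preincubated 30 min at room temperature with biotinylated H3(1-18)K9me3 peptide (50 nM) in PBS pH 7.4, 0.01% Tween-20, then compound added for 30 min. AlphaScreen streptavidin donor/nickel chelate acceptor beads (10 ug/mL final), 30 min dark, luminescence read.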
The depositor's hits bear a star; ? = inconclusive; / = no result shown; ! = not active in a repeat; [ ] = remark or other dose. Calls come from the whole dose curve; as a rule, active = well fitted curve in the direction sought with a large enough effect; inconclusive = small, poorly fitted or top-dose-only effect, or another doubt; inactive = no such curve, though single readings can be large; an effect the other way counts as inactive or inconclusive. Potency is the fitted concentration of half-maximal effect.

SMILES | BAZ2B block | GLS inhibitor | JMJD2A Tudor inh | G9a inh | HP1b chromo inh
COc1ccc(N=c2ssnc2Cl)cc1 | 45µM* | -10% | -17%[11.4 µM] | 1.3µM* | ?
COCCN(C/C=C/c1ccccc1)C/C=C/c1ccccc1 | ? | 5% | 1µM* | 7.1µM* | ?
COc1cc2nc(N3CCN(C(=O)OCc4ccccc4)C(C(=O)NC(C)(C)C)C3)nc(N)c2cc1OC (centres undefined) | / | / | / | 5.6µM*! | /
Cc1ccc(Cl)cc1NC(=O)Cn1c(=O)c(CNc2ccccc2)cc2cc3c(cc21)OCCO3 | -22% | -14% | -29% | 7.9µM* | 6%
Cc1ccc(/C(O)=C2/C(=O)C(=O)N(c3ccccn3)C2c2cccc([N+](=O)[O-])c2)cc1 (centres undefined) | -37% | 1% | -21% | 35µM* | 3%
O=C1CC(c2nc3ccccc3n2CCCCOc2ccccc2)CN1c1ccccc1Cl (centres undefined) | -32% | -13% | -19% | -15%[59 µM] | 36%
Cc1ccc(NC(=O)[C@H](Cc2c[nH]c3ccccc23)NC(=O)[C@@H]2Cc3ccccc3CN2)c(C)c1 | ? | 2% | -20% | -31%[12.7 µM] | 23%
COc1cccc(C(=O)NCC2OCCc3ccccc32)c1 (centres undefined) | 5% | 9% | 10% | 4%[59 µM] | 80%
CCCNC(=O)CSc1nc2ccccc2nc1Cc1ccc(Cl)cc1 | -1% | -3% | -11% | 12%[59 µM] | 18%[57 µM]
CCOC(=O)c1cccc(NC(=O)c2cc3ccccn3n2)c1 | 3% | 2% | -2% | -16%[59 µM] | 29%
COc1ccc2cc(C(c3nnnn3C3CCCC3)N3CCc4ccccc4C3)c(=O)[nH]c2c1 (centres undefined) | / | -1% | -25% | 10µM* | 13%
NC(=O)N/N=C/c1ccc(-c2cccc(C(F)(F)F)c2)o1 | -34% | 3% | -23% | -31% | 21%
CCOC(=O)c1ccc(N2C(=O)c3n[nH]c(-c4ccco4)c3C2c2ccc(C(=O)OC)cc2)cc1 (centres undefined) | / | 3% | ? | ? | 5%
COc1ccc(N)c2c1C(=O)c1ccccc1C2=O | 32µM* | -2% | 45µM* | 25µM* | 45µM*
COc1ccc(N2C(=O)C(Cl)=C(Nc3ccccc3O)C2=O)cc1 | ? | -11% | 45µM* | 3.5µM* | 28µM*
COc1ccc(N=Cc2ccccc2O)cc1 | / | 13% | -18% | / | 13%
Cn1ccnc1Sc1ccccc1[N+](=O)[O-] | 2% | -5% | -1% | ? | 40%
O=c1[nH]c(=O)n(C(c2ccccc2)(c2ccccc2)c2ccccc2)cc1N(CCO)CCO | / | 33% | -21% | / | 17%
COc1ccc(OC)c(NCc2cccn2-c2nnc(N3CCCCC3)s2)c1 | -37%[57.1 µM] | 6% | 50µM* | 8.9µM* | ?
COc1ccc(N2CCN(S(=O)(=O)c3cc(-c4cc(C)no4)ccc3C(C)C)CC2)cc1 | 10µM* | -1% | -5% | 22µM* | 29%
Cc1cc(C)c(OCC(=O)N(Cc2ccc(N(C)C)cc2)CC2CCCO2)c(C)c1 (centres undefined) | 28µM* | 16% | 40µM* | 13µM* | ?
CCN(Cc1nc2ccccc2c(=O)[nH]1)C(=O)CN1C(=O)NC2(CCCCC2C)C1=O (centres undefined) | -3% | -4% | 5% | 20%[59 µM] | 50%
COCCCn1c(-c2ccco2)nc2ccccc2c1=O | 4% | -5% | -8% | -1%[59 µM] | 37%
COc1cccc(NC(=O)COC(=O)COc2ccccc2[N+](=O)[O-])c1 | -33% | -1% | -28% | -12%[59 µM] | 5%
CCn1c(C(=O)O)c(S(=O)(=O)c2ccc(Cl)cc2)c2ccccc21 | 0% | 17% | -2% | 10% | 34%
C/C(CC(=O)NCc1ccco1)=N\NC(=O)c1ccc([N+](=O)[O-])cc1Cl | -3% | -12% | -3% | 15% | 32%
Cc1ccccc1OCC(=O)N(Cc1ccc(N(C)C)cc1)CC1CCCO1 (centres undefined) | 32µM* | 20% | 45µM* | 16µM* | ?
Cc1nc(NC(=O)C(C)(C)C)sc1C(=O)Cn1cc(-c2ccc(C(C)(C)C)cc2)nn1 | / | -22% | / | / | /
O=S1(=O)N[C@H](Cc2ccccc2)COc2cc(N3CC[C@H](O)C3)ccc21 | / | 13% | / | / | /
